Screening results: PubChem, Broad Institute
Only some compounds are listed: those with a hit (about 1.2% of all), similar ones and a draw of the others.
RAD52 inh – inhibitors of human RAD52 DNA annealing; recombinant RAD52 DNA annealing, FRET fluorescence; P43351; hit rate 0.46% among 360,000; inhibition, % at 18.7 µM;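 active means every replicate showing at least 50% inhibition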
RAD54 branch – blocks human RAD54 Holliday junction branch migration | Q92698 | FAM/BHQ fluorescence | inhibition, % at 10.4 µM | hit rate 0.14% among 360,000 | AID 602329;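 active means mean normalized replicate activity at least 40 and at least half of replicates scoring 40 or more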;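 further: inhibitors cause a drop in the FAM fluorescence signal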
Target sequence (Q92698 whole entry, looked up): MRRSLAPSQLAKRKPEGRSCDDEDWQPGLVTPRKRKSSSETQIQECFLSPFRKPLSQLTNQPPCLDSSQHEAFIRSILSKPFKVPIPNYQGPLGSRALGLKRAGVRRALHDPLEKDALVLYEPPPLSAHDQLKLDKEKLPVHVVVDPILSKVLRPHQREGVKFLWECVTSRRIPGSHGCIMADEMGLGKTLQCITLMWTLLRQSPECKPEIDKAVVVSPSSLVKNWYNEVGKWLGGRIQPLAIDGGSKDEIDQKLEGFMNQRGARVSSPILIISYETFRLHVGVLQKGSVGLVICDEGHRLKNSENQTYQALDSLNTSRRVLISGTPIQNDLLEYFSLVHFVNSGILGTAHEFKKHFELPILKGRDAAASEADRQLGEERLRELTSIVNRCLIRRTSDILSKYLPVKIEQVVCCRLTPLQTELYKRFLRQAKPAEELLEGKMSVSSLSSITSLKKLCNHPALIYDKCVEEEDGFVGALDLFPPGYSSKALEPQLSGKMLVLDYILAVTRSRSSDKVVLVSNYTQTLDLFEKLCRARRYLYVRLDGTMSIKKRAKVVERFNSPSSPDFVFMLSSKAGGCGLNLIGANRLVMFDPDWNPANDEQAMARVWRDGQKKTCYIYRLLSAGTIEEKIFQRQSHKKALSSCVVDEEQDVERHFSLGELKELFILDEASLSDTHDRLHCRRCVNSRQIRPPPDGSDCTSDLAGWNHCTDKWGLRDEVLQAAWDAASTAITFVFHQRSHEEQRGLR
Glyco luc inh – blocks N-linked glycosylation in D54 reporter cells | D54 ERlucT glycosylation luciferase reporter, 24 h; percent of 100 nM tunicamycin response | AID 588692 | reporter increase, % at 12.5 µM | hit rate 0.23% among 360,000;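 active means mean luciferase reporter signal, scaled so untreated is 0 and the glycosylation-blocking control 100, at or above a set limit in every replicate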;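 further: luciferase carries N-glycosylation sites so blocking glycosylation raises the light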
Casp6 inh – inhibitors of human caspase-6. P55212. purified caspase-6, Z-VEID-R110 cleavage fluorescence. inhibition, % at 12.5 µM. hit rate 0.53% among 350,000. AID 686996;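 active means mean inhibition across replicates at least about 35%, with every replicate also reaching that limit, limit read from the data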
MLL AF4-AF9 inh – inhibitors of human MLL-AF4/AF9 interaction; inhibition, % at 10 µM; hit rate 0.47% among 350,000; P42568; AlphaScreen, biotin-AF4 peptide binding to FLAG-AF9; AID 651704;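 active means every replicate reaching a set inhibition limit, whatever the replicate mean, cut at about 25% in these data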
RAD52 DNA ctr – DNA binding artifact in RAD52 counter-screen | shares compounds with RAD52 inh | Salmon sperm DNA/acridine orange FP displacement | AC50, µM | hit rate 8% among 1,000 | AID 652128;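 active means fitted half-maximal concentration for signal loss at or below twice the highest dose tested, in every separate run, actives reach about 64 µM in these data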
Each line names hits and unclear results; the compound was inactive in the other large screens (follow-up assays come after a bar, where shown).

C[C@H]1CCCCO[C@H](CN(C)Cc2ccncc2)[C@@H](C)CN([C@@H](C)CO)C(=O)c2cc(NC(=O)c3ccncc3)ccc2O1	none (no result: Glyco luc inh)
COCC#Cc1cnc2c(c1)C(=O)N([C@@H](C)CO)C[C@H](C)[C@@H](CN(C)C(=O)C1CC1)O2	none (no result: Glyco luc inh)
COc1ccc(-c2nc(NCCCN(C)C)c3ccccc3n2)cc1	RAD52 inh 87.2, RAD54 branch 90.5, Glyco luc inh 42.7 | RAD52 DNA ctr inactive
Cc1ccc(-c2nn(-c3ccccc3)cc2/C=C2\SC(=S)N(CC(=O)O)C2=O)cc1	none
Cc1c2ccncc2cc2c1[nH]c1ccccc12	none
COC(=O)C1=C(C)N(Cc2ccc(C(F)(F)F)cc2)C(=NCc2ccc(C(F)(F)F)cc2)NC1c1ccccc1 (centres undefined)	RAD52 inh 59 (no result: RAD54 branch, Glyco luc inh, MLL AF4-AF9 inh) | RAD52 DNA ctr inactive
Cc1ccc(C23CC4CC(CC(CN)(C4)C2)C3)cc1	none (no result: RAD54 branch)
O=C1N/C(=C/c2cccn2-c2ccc(F)cc2)C(=O)N1Cc1ccccc1	none (no result: RAD52 inh, Casp6 inh, MLL AF4-AF9 inh)
O=C1c2cccc(NCCCNCCO)c2C(=O)c2cccc(NCCCNCCO)c21	RAD52 inh 91, MLL AF4-AF9 inh 32 (no result: RAD54 branch) | RAD52 DNA ctr 1.5µM
CC(=O)N(CCN(C)C)c1nc2cc3c(cc2s1)OCCO3	RAD52 inh 55 | RAD52 DNA ctr inactive
C[C@H](CO)N1C[C@H](C)[C@@H](CN(C)S(=O)(=O)c2ccc(Cl)cc2)Oc2ccc(NC(=O)CCCN(C)C)cc2C1=O	none (no result: Glyco luc inh)
CC(=O)NC1=NC(=O)/C(=C/c2cc(C)n(-c3ccc(NC(C)=O)cc3)c2C)S1	none
COC(=O)c1ccc(CNC(=O)COC(=O)c2cc(Cl)ccc2O)cc1	none
CN1Cc2c(N3CCOCC3)nc3sc(C(=O)c4ccccc4)c(N)c3c2CC1(C)C	RAD52 inh 60 (no result: RAD54 branch, MLL AF4-AF9 inh) | RAD52 DNA ctr inactive
CCN1CCN(c2nc3c(C)cccn3c(=O)c2/C=C(\C#N)S(=O)(=O)c2ccc(C)cc2)CC1	none (no result: RAD52 inh, Casp6 inh, MLL AF4-AF9 inh)
CCCC(=O)Nc1ccc2c(c1)OC[C@H](C)N(C(=O)c1cnccn1)C[C@@H](C)[C@H](OC)CN(C)C2=O	none (no result: Glyco luc inh)
O=C(NCCNC(=O)c1ccccc1)c1ccccc1	RAD52 inh 52.5 | RAD52 DNA ctr inactive
COc1ccc2nc(NCCNC(=S)NCCCN3CCOCC3)c(C#N)cc2c1	RAD52 inh 70 (no result: RAD54 branch) | RAD52 DNA ctr inactive
CC(C)CCNC(=O)CCC(=O)NNc1nc2ccccc2c2nc(-c3ccccc3)nn12	none (no result: RAD52 inh, Casp6 inh, MLL AF4-AF9 inh)
COC(=O)CSc1nc2nc(-c3cccs3)cc(C(F)(F)F)c2c(=O)[nH]1	none (no result: Casp6 inh)
CN(C)CCNC(=O)c1cccc2nc3cccc(F)c3nc12	RAD52 inh 97 (no result: RAD54 branch) | RAD52 DNA ctr 18µM
Cc1c2cnn(-c3ccccc3)c(=O)c2c(C)n1CCCC(=O)NCCN1CCN(C)CC1	RAD52 inh 57.9, MLL AF4-AF9 inh inconclusive (no result: RAD54 branch) | RAD52 DNA ctr inactive
O=C(NCC1CC1)[C@@H]1[C@@H](CO)[C@@H]2Cn3c(ccc(C4=CCCC4)c3=O)[C@H]1N2C(=O)C1CC1	none (no result: Glyco luc inh)
O=C(NC1CCCC1)N1CCCCN2[C@@H](CO)[C@H](c3ccc(-c4ccccc4)cc3)[C@@H]2C1	none (no result: Glyco luc inh)
CC(C)c1ccc(NC(=O)C(c2ccccc2)N2CC(=O)Nc3ccccc32)cc1 (centres undefined)	RAD52 inh 62 | RAD52 DNA ctr inactive
CCN(CC)CCN(Cc1cc2cc3c(cc2[nH]c1=O)OCCO3)C(=S)NCCCN(C)C	RAD52 inh 54.4 | RAD52 DNA ctr inactive
CC(C)C(=O)Nc1ccc2c(c1)C(=O)N(C)[C@H]1CC[C@H](CC(=O)Nc3ccccc3F)O[C@@H]1CO2	none (no result: Glyco luc inh)
CN(C)c1ccc(/C=N/n2c(C3CCCCC3)n[nH]c2=S)cc1	RAD52 inh 97 | RAD52 DNA ctr inactive
CCCNC(=O)N1C[C@@H]2[C@H](c3ccccc31)[C@H](CO)N2C(=O)NCCC	none (no result: Glyco luc inh)
CCc1cccc2c1Sc1ccccc1CC2N1CCNCC1 (centres undefined)	RAD52 inh 55 (no result: RAD54 branch) | RAD52 DNA ctr inactive
COc1ccc(NC2CCCN(Cc3cccc4cnccc34)C2)cc1 (centres undefined)	MLL AF4-AF9 inh inconclusive
Cc1cc(N2CCC(N(C)C3CCCC3)CC2)nc2cc(O)ccc12	RAD52 inh 103 | RAD52 DNA ctr inactive
CCN1CCCC(OC(=O)c2cc(-c3ccc(C)cc3)nc3ccccc23)C1 (centres undefined)	RAD52 inh 56.7 (no result: RAD54 branch) | RAD52 DNA ctr inactive
CN1CCN(c2ccc(Cl)cc2NC(=O)CCN2C(=O)c3ccccc3C2=O)CC1	RAD52 inh 82.6 (no result: RAD54 branch) | RAD52 DNA ctr inactive
COC(=O)C1=C(C)N(Cc2cccc(C(F)(F)F)c2)C(=NCc2cccc(C(F)(F)F)c2)NC1c1ccc(Cl)cc1 (centres undefined)	RAD52 inh 67 (no result: RAD54 branch, Glyco luc inh, MLL AF4-AF9 inh) | RAD52 DNA ctr inactive
NC(=NCc1ccccc1)NN=Cc1ccnc2ccccc12	RAD52 inh 64, MLL AF4-AF9 inh 27 (no result: RAD54 branch) | RAD52 DNA ctr inactive
Cc1ccc(S(=O)(=O)Nc2ccc3c(c2)C(=O)N([C@@H](C)CO)C[C@@H](C)[C@H](CN(C)C(=O)Nc2ccc(F)cc2)O3)cc1	none (no result: Glyco luc inh)
CCn1c(C)nc2cc(N)ccc21	RAD52 inh 93.2 (no result: RAD54 branch) | RAD52 DNA ctr inactive
CN(C)C(=O)[C@H]1[C@H](CO)[C@H]2Cn3c(ccc(C4=CCCC4)c3=O)[C@H]2N1Cc1ccccn1	none (no result: Glyco luc inh)
O=C(c1cccnc1)N1CC[C@@H]2[C@H](CO)Nc3ccc(-c4ccc(F)cc4)cc3[C@@H]21	none (no result: Glyco luc inh)
CN1CCN(c2ccc(NC(=O)c3ccc(-c4ccccc4F)o3)cc2)CC1	none | RAD52 DNA ctr inactive
NCCCCCc1cn(CC(=O)NCCCCCCCCCCC(=O)N2CCNCC2)nn1	RAD52 inh 55 | RAD52 DNA ctr inactive
COc1ccc2c3c([nH]c2c1)[C@@H](CO)N(C(=O)c1cnccn1)CC31CCN(S(C)(=O)=O)CC1	none (no result: RAD54 branch, Glyco luc inh)
NC(N)=Nc1cc2ccccc2c2ccccc12	RAD52 inh 55.9 (no result: RAD54 branch, Glyco luc inh, Casp6 inh) | RAD52 DNA ctr inactive
COc1ccc(-c2ccc3c(c2)[C@H]2[C@H](CCN2C(=O)Cc2ccccc2)[C@H](CO)N3C)cc1	none (no result: RAD52 inh, Glyco luc inh, Casp6 inh, MLL AF4-AF9 inh)
CCC(=O)N1CC2(C1)CN(Cc1ccccc1Cl)[C@H](CO)c1[nH]c3cc(OC)ccc3c12	none (no result: RAD52 inh, RAD54 branch, Glyco luc inh, Casp6 inh)
CCN1CCN(c2nc(Nc3ccc(NC(C)=O)cc3)nc(Nc3ccc(NC(C)=O)cc3)n2)CC1	RAD52 inh 73.2 (no result: RAD54 branch) | RAD52 DNA ctr inactive
CCN1CCN(c2cc(C)c3cc(NC(=S)N4CCCC4)ccc3n2)CC1	none (no result: RAD54 branch, Casp6 inh)
NC(=NCc1ccccc1)NC(=O)c1nc(Cl)c(N)nc1N	RAD52 inh 50, RAD54 branch inconclusive (no result: Casp6 inh) | RAD52 DNA ctr inactive
